Laboratory results: PubChem BioAssay (EPA / NIEHS)
Records with an inconclusive call do not appear. Calls of active or inactive are those of the source. How the source made its calls, unless noted: active means hit-call score of the fitted dose curve at least 0.9, where 1 is the maximum; inactive means score below 0.9.

Assays:
[1] = target: Estrogen receptor (Homo sapiens) (UniProt P03372); test: CCTE_Deisenroth_AIME_384WELL_LUC_Active: CCTE's 384-well Estrogen Receptor Transactivation Assay with AIME metabolic competence (ERTA luciferase; metabolism positive), Deisenroth Lab (AID 2284030; active means hit-call score of the fitted dose curve at least 0.9, where 1 is the maximum)
Chain of Estrogen receptor (Homo sapiens) (P03372 whole entry, looked up): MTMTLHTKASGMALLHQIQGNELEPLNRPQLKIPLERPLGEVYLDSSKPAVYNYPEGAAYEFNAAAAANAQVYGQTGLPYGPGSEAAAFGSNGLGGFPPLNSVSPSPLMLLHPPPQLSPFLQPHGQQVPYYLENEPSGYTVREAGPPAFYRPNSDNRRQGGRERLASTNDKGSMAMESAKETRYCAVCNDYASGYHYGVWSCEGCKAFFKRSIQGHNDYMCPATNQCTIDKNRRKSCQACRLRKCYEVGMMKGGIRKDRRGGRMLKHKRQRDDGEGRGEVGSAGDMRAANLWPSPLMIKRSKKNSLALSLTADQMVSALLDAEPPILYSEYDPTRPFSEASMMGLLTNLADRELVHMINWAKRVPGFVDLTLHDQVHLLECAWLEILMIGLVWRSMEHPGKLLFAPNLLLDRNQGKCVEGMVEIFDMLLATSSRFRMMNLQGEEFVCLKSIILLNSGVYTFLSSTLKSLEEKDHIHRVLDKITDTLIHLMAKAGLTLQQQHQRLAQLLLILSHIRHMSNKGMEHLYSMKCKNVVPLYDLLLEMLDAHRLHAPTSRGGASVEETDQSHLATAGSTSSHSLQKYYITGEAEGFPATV
In short: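 VM7Luc4E2 breast cells were given, for 24 hours, medium pre-incubated for 2 hours with parent chemical (0.002-200 uM, 10 concentrations) and alginate-encapsulated phenobarbital/beta-naphthoflavone-induced rat hepatic S9. Luciferase gain of signal was fitted against 17beta-estradiol; n=4 or more.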

[2] = CCTE_Deisenroth_AIME_384WELL_CTox_Active: Cytotoxicity Assessment (CTOX) in CCTE's 384-well Estrogen Receptor Transactivation Assay with AIME metabolic competence (metabolism positive), Deisenroth Lab (AID 2284037; active means hit-call score of the fitted dose curve at least 0.9, where 1 is the maximum;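 further: chemicals first conditioned 2 h by alginate-bound induced rat liver S9 before cells; activity means signal loss indicating cell death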)
In short: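 Cytotoxicity in VM7Luc4E2 breast cells, 24 hour, measured as protease-substrate fluorescence loss, after 2-hour metabolic conditioning with induced rat hepatic S9 in alginate microspheres. Concentrations 0.002 - 200 uM, 10 points, bidirectional fitting.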

[3] = target: Estrogen receptor (Homo sapiens) (UniProt P03372); test: CCTE_Deisenroth_AIME_384WELL_LUC_Inactive: CCTE's 384-well Estrogen Receptor Transactivation Assay without AIME metabolic competence (ERTA luciferase; metabolism negative), Deisenroth Lab (AID 2284038; active means hit-call score of the fitted dose curve at least 0.9, where 1 is the maximum;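 further: hits raise estrogen receptor luciferase signal so potencies reflect agonists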)
In short: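 Metabolism-negative mode: chemicals (10-point, 0.002–200 uM) held 2 h with alginate-water microspheres, then conditioned medium applied to VM7Luc4E2 cells for 24 h. Luciferase induction referenced to 17beta-estradiol.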

[4] = CCTE_Shafer_MEA_acute_synchrony_index: CCTE's Neural Acute Assay for Synchrony, Shafer Lab (AID 2284027);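 further: network synchrony index of spontaneous spiking in primary rat cortical neurons on MEAs; fitted for loss of signal so actives lower synchrony relative to DMSO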
In short: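 Primary rat cortical neurons on 48-well MEAs, dosed at 0.03–40 uM on DIV 13 or 15. Spikes are recorded for 40 min at 37C before and after exposure, and synchrony index (0–1) is expressed as percent change from baseline per well.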

[5] = CCTE_Shafer_MEA_dev_firing_rate_mean: CCTE's Neural Network Formation Assay for Mean Firing Rate, Shafer Lab (AID 2284031);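 further: curve fitted for loss of firing so AC50 reflects decreased mean firing rate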
In short: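 Primary rat cortical neurons on 48-well MEA plates, exposed from plating day 0 with dosing renewed on DIV 5 and 9. Mean well firing rate over active electrodes, recorded days 5, 7, 9, 12, summarised as trapezoidal AUC.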

[6] = CCTE_Shafer_MEA_dev_per_burst_spike_percent: CCTE's Neural Network Formation Assay for Percent of Spikes in a Burst, Shafer Lab (AID 2284032);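 further: fitted as a decrease in burst spike percentage below DMSO baseline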
In short: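 Rat primary cortical neurons on 16-electrode MEA wells, dosed from plating day 0 for 12 days with renewal on DIV 5 and 9; spikes-in-bursts percentage averaged over bursting electrodes, collapsed as AUC across days 5, 7, 9, 12; loss direction versus DMSO.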

[7] = CCTE_Shafer_MEA_dev_burst_rate: CCTE's Neural Network Formation Assay for Burst Rate, Shafer Lab (AID 2284042);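 further: potency for loss of burst rate below DMSO control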
In short: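 Rat primary cortical cultures on PEI/laminin MEA; compound from plating, re-dosed at DIV 5, 9 media change. Single-electrode bursts/recording length, well mean of active electrodes; AUC over DIV 5–12 recordings; loss-of-signal vs DMSO.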

[8] = CCTE_Shafer_MEA_dev_bursting_electrodes_number: CCTE's Neural Network Formation Assay for Number of Bursting Electrodes, Shafer Lab (AID 2284043; active means hit-call score of the fitted dose curve at least 0.9, where 1 is the maximum;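 further: potency is for loss of bursting electrodes relative to DMSO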)
In short: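 Read-out is the per-well number of electrodes bursting at least once every 2 minutes, recorded on days 5, 7, 9 and 12 and collapsed by trapezoidal area under the curve. Cultures were primary rat cortical neurons on MEA plates, treated continuously from plating.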

[9] = CCTE_Shafer_MEA_dev_per_burst_interspike_interval: CCTE's Neural Network Formation Assay for Burst Interspike Interval, Shafer Lab (AID 2284044);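 further: mean spike spacing inside bursts as AUC over recordings on days 5 7 9 12; potency for a decrease of within-burst interspike interval below DMSO level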
In short: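 Mean interspike interval within single-electrode bursts, averaged over bursting electrodes, from rat cortical cultures on MEA plates recorded on days 5, 7, 9 and 12. Continuous compound exposure from plating; trapezoidal AUC fitted downward relative to DMSO.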

[10] = CCTE_Shafer_MEA_dev_burst_duration_mean: CCTE's Neural Network Formation Assay for Mean Burst Duration, Shafer Lab (AID 2284045);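 on AC50: curve fitted for loss meaning shorter burst duration than DMSO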
In short: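 Read-out: average first-to-last-spike interval within single-electrode bursts, averaged over bursting electrodes per well, then summarised as area under the curve across days 5, 7, 9 and 12. Developing rat cortical networks were exposed from day 0.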

[11] = CCTE_Shafer_MEA_dev_interburst_interval_mean: CCTE's Neural Network Formation Assay for Mean Interburst Interval, Shafer Lab (AID 2284046);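 further: well-mean interburst interval of bursting electrodes as AUC over four recording days; curve fitted for decrease in interburst interval relative to DMSO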
In short: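 Rat cortical neurons, 1.5 x 10^5 cells/well, 48-well MEA; compound from day 0 through DIV 12, media and treatment renewed DIV 5/9. Recordings DIV 5, 7, 9, 12; well-mean interburst interval → trapezoidal AUC, loss direction vs DMSO.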

[12] = CCTE_Shafer_MEA_dev_network_spike_number: CCTE's Neural Network Formation Assay for Number of Network Spikes, Shafer Lab (AID 2284048);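 further: synchronized bursts across electrodes counted on days 5 7 9 12 and integrated as AUC; fit as a loss of signal meaning fewer network spikes than DMSO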
In short: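 Developing networks of primary rat cortical neurons are treated over 12 days starting at plating, with media and compound fully replaced on DIV 5 and 9. Network spike counts from four recording days are integrated as trapezoidal AUC.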

[13] = CCTE_Shafer_MEA_dev_network_spike_peak: CCTE's Neural Network Formation Assay for Mean Number of Electrodes in Network Spike, Shafer Lab (AID 2284049);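 further: fitted for loss of signal meaning fewer electrodes in network spikes than DMSO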
In short: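 Rat cortical primary culture, 1.5 x 10^5 cells/well, 48-well MEA (16 electrodes/well). Dosing day 0 through DIV 12, full media/compound exchange DIV 5, 9. AxIS adaptive spike detection; AUC over days 5/7/9/12; loss-of-signal vs DMSO.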

[14] = CCTE_Shafer_MEA_dev_spike_duration_mean: CCTE's Neural Network Formation Assay for Mean Spike Duration, Shafer Lab (AID 2284051);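 further: mean network spike duration pooled as area under curve over DIV 5 to 12 recordings; potency for a decrease in mean network spike duration versus DMSO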
In short: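 Rat cortical primary cultures, 48-well MEA (16 electrodes/well); compound from plating, renewed DIV 5, 9. Network spike duration (AxIS adaptive detector) recorded DIV 5/7/9/12, combined as trapezoidal AUC; loss direction vs DMSO.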

[15] = CCTE_Shafer_MEA_dev_network_spike_duration_std: CCTE's Neural Network Formation Assay for Standard Deviation of Network Spike Duration, Shafer Lab (AID 2284052);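 further: area under curve of spike duration SD across recording days 5 to 12; hits are decreases in network spike duration SD versus DMSO vehicle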
In short: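 Rat cortical cultures, 1.5 x 10^5 cells/well, exposed continuously from plating to DIV 12 with media/compound renewal at DIV 5, 9. Spontaneous activity recorded DIV 5/7/9/12, AxIS adaptive spike detector; AUC across days; negative direction vs DMSO.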

[16] = CCTE_Shafer_MEA_dev_per_network_spike_spike_number_mean: CCTE's Neural Network Formation Assay for Mean Number of Spikes in a Network Spike, Shafer Lab (AID 2284053);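 further: fitted as decrease in spikes per network spike relative to DMSO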
In short: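 Rat cortical primary cultures on 48-well MEA; compound from day 0, re-dosed with full media change DIV 5, 9. Recorded DIV 5, 7, 9, 12; spikes in 0.05 s window at network-spike peak ÷ total network spikes; AUC; loss vs DMSO.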

[17] = CCTE_Deisenroth_AIME_384WELL_CTox_Inactive: Cytotoxicity Assessment (CTOX) in CCTE's 384-well Estrogen Receptor Transactivation Assay without AIME metabolic competence (metabolism negative), Deisenroth Lab (AID 2284039; active means hit-call score of the fitted dose curve at least 0.9, where 1 is the maximum;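 further: cell viability via live-cell protease substrate cleaved to fluorescent probe; cells exposed 24 h to medium preincubated 2 h with alginate-water beads without S9; loss of fluorescence signal means loss of viability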)
In short: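 VM7Luc4E2 human breast cells received conditioned medium from a 2 h incubation of chemical with alginate-water microspheres (no S9), then were exposed 24 h. Viability was read as protease-substrate cleavage to a fluorescent probe; loss of signal was fitted bidirectionally over 0.002–200 uM.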

[18] = test system: DIO2 (gene 1734); test: CCTE_GLTED_hDIO2: CCTE's human Deiodinase 2 (DIO2) Inhibition Assay, Great Lakes Toxicology and Ecology Division (GLTED) Lab (AID 2284050; active means hit-call score of the fitted dose curve at least 0.9, where 1 is the maximum)
In short: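 Cell-free human DIO2 incubated 3 h with chemical; liberated iodide quantified by Sandell-Kolthoff absorbance. Triplicate plates; loss of signal fitted vs DMSO.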

With `C=C(C)C#N` the outcome [1] was “inactive”, the outcome [2] was “inactive” and the outcome [3] was “inactive”.
For `C=C(C)C(=O)[O][Sn]([CH2]CCC)([CH2]CCC)[CH2]CCC`, the AC50 [4] was 116 nM (active), the AC50 [5] was 4.31 nM (active) and the AC50 [6] was 38.9 nM (active). The AC50 [7] was 22.5 nM (active), the AC50 [8] was 19.9 nM (active) and the AC50 [9] was 33.6 nM (active). For the same compound, the AC50 [10] was 26.6 nM (active), the AC50 [11] was 48.2 nM (active) and the AC50 [12] was 21.8 nM (active). For the same compound, the AC50 [13] was 39.4 nM (active), the AC50 [14] was 31.2 nM (active) and the AC50 [15] was 13 nM (active). For the same compound, the AC50 [16] was 30.1 nM (active).
With `CCN1CCC2(CC1)COc1cc3c(cc12)N(C(=O)c1ccc(-c2ccc(-c4nnc(C)o4)cc2C)cc1)CC3` the AC50 [4] was 17200 nM (active).
For `CC(=O)[O][Hg][c]1ccccc1`, the AC50 [4] was 2020 nM (active), the AC50 [5] was 5.54 nM (active) and the AC50 [6] was 11.4 nM (active). For the same compound, the AC50 [2] was 66100 nM (active), the AC50 [17] was 46300 nM (active) and the AC50 [7] was 11.7 nM (active). The AC50 [8] was 10.8 nM (active), the AC50 [9] was 15.4 nM (active) and the AC50 [10] was 9.63 nM (active). For the same compound, the AC50 [11] was 9.58 nM (active), the AC50 [12] was 9.11 nM (active) and the AC50 [13] was 14.5 nM (active). For the same compound, the AC50 [14] was 12.1 nM (active), the AC50 [15] was 11.2 nM (active) and the AC50 [16] was 23.8 nM (active).
With `COc1ccc(C=O)cc1` the outcome [1] was “inactive”, the outcome [2] was “inactive” and the outcome [3] was “inactive”. The outcome [17] was “inactive”.
With `CC(C)(C)CC(C)(C)c1ccc(O)cc1` the outcome [4] was “inactive” and the AC50 [18] was 105000 nM (active).
With `O=C1C2(Cl)C3(Cl)C4(Cl)C(Cl)(Cl)C5(Cl)C3(Cl)C1(Cl)C5(Cl)C24Cl` (configuration not stated) the AC50 [4] was 20000 nM (active), the AC50 [5] was 3940 nM (active) and the AC50 [6] was 4180 nM (active). For the same compound, the AC50 [7] was 3990 nM (active), the AC50 [8] was 3550 nM (active) and the AC50 [9] was 10000 nM (active). For the same compound, the outcome [10] was “inactive”, the AC50 [11] was 3750 nM (active) and the AC50 [12] was 3180 nM (active). For the same compound, the AC50 [13] was 5380 nM (active), the AC50 [18] was 28300 nM (active) and the AC50 [14] was 5430 nM (active). The AC50 [15] was 28 nM (active) and the AC50 [16] was 341 nM (active).
